Measurements taken from PubChem BioAssay AID1053122 (Broad Institute, 2014).
Entries with a potency or affinity are not part of this list.

assay: CTGF mRNA reduction in DLD1 cells – cell-based, DLD1 colon cancer, RT-qPCR, cherry-pick, dose response (AID 1053122); conditions: DLD1 CTGF mRNA (YAP1 pathway), 24 h; series mostly up to 26 µM; CTGF expression fold change (lower = inhibition): at the top concentration;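 active means CTGF level falls with dose and the fitted half-maximal dose is at most twice the top valid dose; inconclusive means flat fit with 30 to 70% drop, or a poor fit; inactive means the rest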

CTGF expression fold change (lower = inhibition), inactive:
C[C@@H]1CN([C@H](C)CO)C(=O)c2ccccc2-c2ccccc2CO[C@@H]1CN(C)Cc1ccc2c(c1)OCCN2C 0.751 unspecified
COc1ccc2c3c(n(C)c2c1)[C@@H](CO)N(Cc1ccncc1)CC31CN(C(=O)Nc2cccc(F)c2)C1 0.843 unspecified
C[C@@H]1CN([C@H](C)CO)S(=O)(=O)c2ccc(C#Cc3ccccc3F)cc2O[C@@H]1CN(C)C(=O)Cc1cccnc1 0.777 unspecified
O=C(CC1CC1)N1CC(=O)N2[C@H](CO)[C@@H](c3ccc(C#Cc4cccc(F)c4)cc3)[C@H]2C1 0.722 unspecified
C[C@H](CO)N1C[C@H](C)[C@@H](CN(C)S(=O)(=O)c2ccc([N+](=O)[O-])cc2)OCc2ccccc2-c2c(n(C)c3ccccc23)C1=O 0.751 unspecified
C[C@@H]1CN([C@@H](C)CO)C(=O)c2cc(NC(=O)Nc3ccccc3)ccc2O[C@@H](C)CCCCO[C@@H]1CN(C)C(=O)Nc1ccccc1 0.865 unspecified
C[C@@H]1CN([C@@H](C)CO)C(=O)Cc2cc(NC(=O)C3CCCCC3)ccc2O[C@@H]1CN(C)Cc1ccc(Cl)c(Cl)c1 0.922 unspecified [at 23.5 µM]
CN1CCN(C(=O)C[C@@H]2CC[C@H]3[C@@H](COc4ccc(NC(=O)C5CCOCC5)cc4C(=O)N3C)O2)CC1 0.869 unspecified
O=C(Nc1ccccc1)[C@@H]1[C@@H](CO)[C@@H]2Cn3c(cccc3=O)[C@H]1N2C(=O)c1ccc(F)cc1 1.04 unspecified
C[C@@H]1CN([C@@H](C)CO)C(=O)c2ccccc2-c2ccccc2CO[C@H]1CN(C)C(=O)Nc1cccc(C(F)(F)F)c1 0.611 unspecified
O=S(=O)(Cc1ccccc1)N1CC2(C1)[C@H](c1ccccc1)[C@H](CO)N2CC1CCCC1 0.538 unspecified
